# BAZ2B block: blocks human BAZ2B; Q9UIF8; AlphaScreen BAZ2B-H3K14Ac peptide displacement; Potency, µM (doses to about 114 µM), inactives show top-dose activity change, negative = inhibition, most hits filed as inhibitors; 360,000 compounds, 4.4% hits; AID 504333; further: on the % scale 0 is the no-effect control and ±100 the full control effect; nearly all actives have a fitted effect of over 60% in size
#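 AlphaScreen displacement: compounds (up to 110uM) incubated 30 min at room temperature with a preformed 50 nM BAZ2B/50 nM biotinylated H3K14Ac peptide complex in PBS pH 7.4 with Tween-20. Donor and acceptor beads at 10 ug/mL final added, 20 min light-protected before reading.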
# HP1b chromo inh: HP1-beta chromodomain-methylated histone interaction inhibition | AlphaScreen HP1-beta / biotin-H3K9me3 peptide binding | P83916 | AID 540317 | 390,000 compounds, 0.56% hits | Potency, µM (top dose mostly 114 µM), for the others: top-dose activity change, negative = inhibition, most hits filed as inhibitors; further: nearly all actives have a fitted effect of over 70% in size
# Target sequence (P83916 whole entry, looked up): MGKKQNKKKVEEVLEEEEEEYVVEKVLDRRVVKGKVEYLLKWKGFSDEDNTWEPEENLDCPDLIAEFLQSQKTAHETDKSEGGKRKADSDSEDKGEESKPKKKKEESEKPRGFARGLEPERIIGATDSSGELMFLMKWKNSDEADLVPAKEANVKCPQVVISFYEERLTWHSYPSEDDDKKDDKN
#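 AlphaScreen: HP1-beta (50 nM) preformed 30 min with biotin-H3(1-18)K9me3 peptide (50 nM) in PBS pH 7.4, 0.01% Tween-20. Compound added for 30 min at RT, then streptavidin donor/nickel chelate acceptor beads (10 ug/mL) for 30 min.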
# G9a block: blocks human histone lysine methyltransferase G9a. G9a H3K9 monomethylation, AlphaScreen, 2 h. 350,000 compounds, 8.8% hits. AID 504332. Potency, µM (titrated, usually from 102 µM), inactives show at the highest dose activity, negative = inhibition, actives largely listed as inhibitors. Q96KQ7; further: on the % scale 0 is the no-effect control and ±100 the full control effect; nearly all actives have a fitted effect of over 75% in size
# Target sequence (Q96KQ7 913-1193 limits assumed): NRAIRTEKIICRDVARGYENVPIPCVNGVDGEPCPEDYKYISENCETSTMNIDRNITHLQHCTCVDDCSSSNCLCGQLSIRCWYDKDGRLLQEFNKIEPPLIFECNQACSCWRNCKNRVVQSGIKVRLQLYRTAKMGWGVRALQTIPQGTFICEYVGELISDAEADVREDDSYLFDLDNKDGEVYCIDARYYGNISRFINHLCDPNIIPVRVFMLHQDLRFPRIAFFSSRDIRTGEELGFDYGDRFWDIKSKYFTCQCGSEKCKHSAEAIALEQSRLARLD
#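 Readings reflect AlphaScreen signal from monomethyl-H3K9 antibody detection. HMT at 20 nM; substrate b-H3K9 500 nM; cofactor SAM 20 uM; 2 h RT reaction; compounds tested as titrations in qHTS with 15 min preincubation.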
# JMJD2A Tudor: inhibitors of human JMJD2A Tudor domain; Potency, µM (highest dose often 114 µM), for inactives: top-dose activity change, negative = inhibition, actives largely listed as inhibitors; 390,000 compounds, 4.4% hits; AlphaScreen JMJD2A-Tudor / H3K4me3 peptide binding; further: on the % scale 0 is the no-effect control and ±100 the full control effect; nearly all actives have a fitted effect of over 50% in size
# Sfp PPTase inh: blocks B. subtilis Sfp PPTase activity; Q9F4F7; Biochemical Sfp PPTase activity, qHTS; Potency, µM, inactives show largest response in the series, negative = inhibition, most hits filed as inhibitors; 310,000 compounds, 3.5% hits;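 further: the enzyme is Sfp with the accession as filed and its product quenches rhodamine fluorescence; 0% = enzyme reaction without inhibitor and -100% = no enzyme wells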
#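 Sfp 15 nM + cpd, 15 min RT; start w/ rhodamine-CoA 5 uM, BHQ-2-YbbR 12.5 uM (final); 50 mM Hepes pH 7.6, 10 mM MgCl2, 0.01% NP-40, 0.01% BSA; read 525/598 nm at 0 and 30 min.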
# TDP1 block: inhibitors of human tyrosyl-DNA phosphodiesterase TDP1; Q9NUW8; recombinant TDP1, AlphaScreen DNA substrate cleavage; Potency, µM (highest dose often 130 µM), inactives show at the top dose activity change, negative = inhibition, most hits filed as inhibitors; 350,000 compounds, 0.28% hits; further: on the % scale 0 is the no-effect control and ±100 the full control effect; nearly all actives have a fitted effect of over 40% in size
#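 Recombinant human Tdp1 (E. coli-expressed, 1 nM final) preincubated with compounds 15 min at room temperature, then 5'-biotin/3'-phosphotyrosine-FITC DNA substrate (15 nM final) added for 5 min. AlphaScreen beads (10 ug/ml final) added 10 min; cleavage lowers signal.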
# * = called active by the depositor; ? = inconclusive; . = no result shown; ! = not confirmed by another sample; [ ] = remark or other dose. Rows were chosen to be rich in hits. Some 12% of all compounds tested hit in one or more screens of this group. The call rests on the fitted dose curve; in most records, active means well fitted curve in the direction sought with a large enough effect; inconclusive means small, poorly fitted or top-dose-only effect, or another doubt; inactive means no such curve, though single readings can be large; an effect the other way counts as inactive or inconclusive. Potency means the concentration at half of the fitted maximal effect.
SMILES,BAZ2B block,HP1b chromo inh,G9a block,JMJD2A Tudor,Sfp PPTase inh,TDP1 block
CC1CCN(S(=O)(=O)c2ccc3c(c2)c(=O)c(C(=O)NCc2ccc(Cl)cc2)cn3C)CC1,.,20%,-35%[59 µM],-11%,.,2%
COC(=O)c1ccc(N2NC(=O)/C(=C/c3cc(OC)c(OC)c(OC)c3)C2=O)cc1,-30%,19%,-12%[2.33 µM],-10%,?,.
CC1CCCN(CC(=O)NNC(=O)COc2ccc(Br)cc2)C1 (configuration not stated),.,42%,.,?,.,-3%
NC(=O)C1CCN(C(=O)CCc2nc3sc4c(c3c(=O)[nH]2)CCCC4)CC1,50µM*,-11%,50µM*,?,.,.
O=C(Nc1ccccc1)c1ccc(N2CCN(c3ccccc3)CC2)c(S(=O)(=O)N2CCOCC2)c1,79µM*,19%,16%,16%,2%,2%
O=C(COc1ccccc1Cl)Nc1cc(NC(=O)COc2ccccc2Cl)cc(C(=O)O)c1,50µM*,28%,1%,-17%,-4%,35µM*
CSc1nc2c(c(=O)[nH]c(=O)n2C)n1C/C=C(\C)Cl,-8%,-11%,40µM*,-8%,-21%,-6%
CCN=C1S/C(=C/c2ccc(-c3ccc(Cl)cc3C(=O)O)o2)C(=O)N1CC,?,44%,45µM*,-15%,-29%,.
COc1ccccc1CNc1nc(-c2ccco2)nn1S(=O)(=O)c1ccc2ccccc2c1,?,43%,?,-32%,.,3%
Cc1nc(SCc2ccc(Cl)c(Cl)c2)n[nH]1,1%,34%,16%,-10%,13%,.
CC(=NN(Cc1ccccc1)c1ccccc1)c1ccccc1,.,26%,.,0%,.,.
CNc1cc(CSC)nc(SCc2ccc(Cl)c(Cl)c2)n1,6%,62%,32µM*,-4%,15%,-4%
COc1ccc2c(c1)C1C=CCC1C(c1cc3c(cc1Br)OCO3)N2 (configuration not stated),35µM*,-44%,40µM*,22µM*,-21%,10%
Cc1cc(NC(=S)N(Cc2ccc(Cl)cc2)Cc2ccc(C(=O)O)cc2)ccc1Cl,?,4%,?,-24%,-6%,5%
CCOc1ccc(-c2cnc(NCc3cccc4ccccc34)n2CCOC)cc1,40µM*,?,.,14µM*,56µM*,9%
CCOC(=O)CSc1nc2ccc(NC(=O)COc3ccc(F)cc3)cc2s1,1%,100%,20%[59 µM],-7%,.,2%
Cc1ccc(OC(C)C(=O)Nc2ccc3c(c2)n(C)c(=O)n3C)c(C)c1 (configuration not stated),56µM*,10%,8%[59 µM],-21%,-8%,.
C/C(=N\NC(=O)CCCNc1ccc(C)cc1)c1ccccn1,56µM*,7%,16µM*,?,-4%,8%
COCCn1c(C)cc(C(=O)COC(=O)c2ccc3ncsc3c2)c1C,56µM*,-32%,6%[12.7 µM],?,6%,3%
C[C@H]1C=C2C=C[C@H](C)[C@H](CC[C@@H]3C[C@@H](O)CC(=O)O3)[C@H]2[C@@H](OC(=O)[C@@H](C)CCO)C1,.,.,.,.,-19%,12%
O=C(O)Cc1c(C(=O)O)nnn1-c1ccc(Cl)cc1Cl,-27%,40%,-20%,11%,15%,1%
CC(C)(NC(=O)c1cc(Cl)c2ccccc2c1O)C(=O)O,-21%,30%,32µM*,-15%,17%,4%
COC(=O)c1cccc(NC(=O)CN2CCN(c3ccc(OC)cc3)CC2)c1,-13%,-1%,?,?,9%,-7%
COc1ccc(CCN2CC(C(=O)NCCc3ccc(C)cc3)CC2=O)cc1OC (configuration not stated),56µM*!,-12%,2%[59 µM],-35%,10%,-10%
NS(=O)(=O)c1ccc(CCNC(=O)CCc2nc3ccccc3s2)cc1,-24%,13%,18%,-1%,9%,.
SMILES,BAZ2B block,HP1b chromo inh,G9a block,JMJD2A Tudor,Sfp PPTase inh,TDP1 block
O=C(Nc1nc2ccc(SC(F)F)cc2s1)c1ccc(NS(=O)(=O)c2ccc(F)c(F)c2)cc1,-8%,9%,-17%[59 µM],-32%,-5%,2%
CN(C)C(=O)CSc1nc2ccccc2n1Cc1ccccc1,20%,36%,12%,-9%,-15%,7%
O=c1[nH]cnc2c1c(-c1ccccc1)cn2-c1ccc(Br)cc1,1%,2%,5%[59 µM],-4%,-4%,3%
O=C(c1cnc2n(c1=O)CCS2)N1CCc2ccccc21,-5%,30%,-4%[59 µM],-15%,1%,-8%
COc1cccc(NC(=S)NC(=O)/C=C/c2ccco2)c1,50µM*,-12%,45µM*,?,-13%,3%
CCN(CC)C(=O)C1CCCN(Cc2ccc(OC)c(C)c2C)C1 (configuration not stated),71µM*,?,?,1.6µM*,50µM*,-8%
COc1ccc(CCNCC(=O)Nc2ccc(C(=O)N3CCCCC3)cc2)cc1,40µM*,?,8.9µM*,1.4µM*,?,0%
C/C(=N\NC(=O)Cc1ccccc1Cl)c1cccnc1,?,44%,-22%,-10%,-15%,9%
CCOc1ccc(NC(=O)CN2CCN(CC(=O)Nc3ccc(C(N)=O)cc3)CC2)cc1,2%,32%,50µM*,5%,5%,.
CC(C)C1Cc2c(C#N)c(N)sc(=S)c2CO1 (configuration not stated),?,?,7.9µM*,50µM*,28µM*,7%
COCC(C)NC(=O)NC(=O)c1ccc(Cl)cc1 (configuration not stated),9%,30%,18%[59 µM],9%,10%,-3%
CCOC(=O)c1[nH]c(Cc2[nH]c(C(=O)OCC)c(C)c2CCC(=O)OC)c(CCC(=O)OC)c1C,?,-26%,40µM*,40µM*,56µM*,8%
Cc1cccc(N(CC(=O)NC2CCCCC2)C(=O)Cn2nnc(-c3ccc(C)o3)n2)c1,-15%,11%,45µM*,-17%,1%,5%
O=[N+]([O-])c1cccc(-c2cn(-c3ccccc3)c(=S)[nH]2)c1,1%,26%,1.6µM*,-28%,15%,-8%
Cc1occc1C(=O)Nc1ccccc1NC(=O)c1ccoc1C,.,-7%,.,89µM*,.,.
N#Cc1cccc(-c2nc3cnc(N4CCOCC4)nc3n(C3CC3)c2=O)c1,.,.,-5%[0.501 µM],.,14%,.
CCOc1ccccc1CN1CCNC(=O)C1CC(=O)NC1CCCCCC1 (configuration not stated),-9%,18%,?,?,1%,0%
O=C(Nc1cccc2cccnc12)c1cccc2ccccc12,-3%,45%,8%[59 µM],-3%,-7%,2%
